# Data from PubChem BioAssay (NCATS).
# Results filed as inconclusive are left out. Unmarked numbers belong to inactive results. The source made the active and inactive calls. Calls come from the whole dose curve; as a rule, active = well fitted inhibition curve with a large enough effect; inconclusive = small, poorly fitted or top-dose-only effect; inactive = flat fitted curve, though single readings scatter.
# Molecular target: Calcium and integrin-binding protein 1 (Homo sapiens) (UniProt Q99828)
# Sequence (Q99828 whole entry, looked up): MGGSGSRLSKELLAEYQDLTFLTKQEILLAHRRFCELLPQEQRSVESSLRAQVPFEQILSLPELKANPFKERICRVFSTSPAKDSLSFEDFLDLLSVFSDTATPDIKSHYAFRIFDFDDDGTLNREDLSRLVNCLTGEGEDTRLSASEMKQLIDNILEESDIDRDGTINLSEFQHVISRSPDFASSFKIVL
# Experiment: Primary qHTS for Identification of Calcium Integrin Binding Protein 1 (CIB1) Competitor (AID 1508620); note: top concentration of the series differs between compounds
# Conditions: CIB1-GST / FITC-alphaIIb peptide fluorescence polarization; series mostly up to 57.7 µM; activity change, negative = inhibition: at the top concentration
# Outline: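 Fluorescence polarization competition: GST-tagged CIB1 (1 uM final) preincubated with compound 15 min at room temperature, then FITC-labelled alphaIIb peptide (100 nM final) added. After 15 min at room temperature, polarization read at Ex 480/Em 540.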
# % is set by controls: 0 for no effect and ±100 for the full control effect.
Structure (SMILES),"activity change, negative = inhibition",Potency
C=C1CC23CCC4[C@@](C)(CCC[C@@]4(C)C(=O)O)C2CCC1C3 (stereo not given in full),-7.69% [at 114 µM],–
C[C@H]1CC[C@@]2(OC1)O[C@H]1CC3C4CC=C5C[C@H](O)C[C@@H](O[C@@H]6O[C@@H](C)[C@H](O)[C@@H](O)[C@H]6O[C@@H]6O[C@@H](C)[C@H](O)[C@@H](O)[C@H]6O)[C@]5(C)C4CC[C@]3(C)[C@H]1[C@@H]2C (stereo not given in full),0.158% [at 30.2 µM],–
C[C@@H]1O[C@@H](O[C@H]2[C@H](OC(=O)[C@]34CCC(C)(C)C[C@H]3C3=CCC5[C@@]6(C)C[C@H](O)[C@H](O[C@@H]7O[C@H](CO[C@@H]8OC[C@H](O)[C@H](O)[C@H]8O)[C@@H](O)[C@H](O)[C@H]7O)C(C)(C)C6CC[C@@]5(C)[C@]3(C)C[C@H]4O)OC[C@@H](O)[C@@H]2O)[C@H](O)[C@H](O[C@@H]2OC[C@](O)(CO)[C@H]2O)[C@H]1O[C@@H]1OC[C@H](O)[C@H](O[C@@H]2OC[C@@H](O)[C@H](O)[C@H]2O)[C@H]1O (stereo not given in full),1.69% [at 12.4 µM],–
C[C@@H]1O[C@@H](O[C@H]2[C@H](O[C@H]3[C@H](O[C@H]4CC[C@@]5(C)C(CC[C@]6(C)C5CC=C5[C@@H]7CC(C)(C(=O)O)C[C@@H](O)[C@]7(C)CC[C@]56C)[C@@]4(C)CO)O[C@H](C(=O)O)[C@@H](O)[C@@H]3O)O[C@H](CO)[C@H](O)[C@@H]2O)[C@H](O)[C@H](O)[C@H]1O (stereo not given in full),-1.51% [at 30.2 µM],–
O=C(CCO[C@@H]1O[C@H](CO)[C@@H](O)[C@H](O)[C@H]1O)c1ccc(O)cc1,4.38%,–
COc1cc(CCc2ccccc2)c(C(=O)O)c2c1CC(C(C)(C)O)O2 (stereo not given),-3.57%,–
CC1(C)CCCC2(C)C3=C(C(=O)OC3O)C(O)CC12 (stereo not given),1.86% [at 114 µM],–
COc1ccc(C(OC2OC(CO)C(O)C(O)C2O)C(C)O)cc1 (stereo not given),-3.42%,–
C[C@@H]1C(=O)O[C@H]2CC34[C@H]5C[C@@H](C(C)(C)C)C36[C@@H](OC(=O)[C@@H]6O)OC4(C(=O)O5)[C@]21O (stereo not given in full),1.41% [at 114 µM],–
C/C=C(\C)C(=O)O[C@@H](C)[C@H]1CC[C@]2(O)C3CCC4C[C@@H](OC5CC(OC)C(OC6CC(OC)C(OC7CC(OC)C(OC8OC(C)C(OC9OC(CO)C(O)C(O)C9O)C(OC)C8O)C(C)O7)C(C)O6)C(C)O5)CC[C@]4(C)C3[C@H](O)[C@@H](O)[C@]12C (stereo not given in full),-0.005% [at 12.4 µM],–
C[C@@H]1CC[C@]2(C(=O)O)CC[C@]3(C(=O)O)C(=CCC4[C@@]5(C)CC[C@H](O[C@@H]6O[C@@H](C)[C@H](O[C@@H]7O[C@H](CO)[C@@H](O)[C@H](O)[C@H]7O)[C@@H](O)[C@H]6O)C(C)(C)C5CC[C@]43C)C2[C@H]1C (stereo not given in full),1.01% [at 30.2 µM],–
CC(C)(C)NCc1cc(Nc2ccnc3cc(Cl)ccc23)c2c(c1O)CCCC2,-3.89% [at 1.07 µM],–
NCCCC[C@H](NC(=O)[C@@H]1Cc2ccccc2CN1C(=O)CCC(=O)c1ccccc1)C(=O)NCC(c1ccccc1)c1ccccc1,-8.35% [at 114 µM],–
COc1c(C)c2c(c(O)c1C/C=C(\C)CC/C=C(\C)CCC(=O)O)C(=O)OC2,-1.96%,–
CC1=C2C=C(CO)C(CO)CCC2(C)CCC1=O (stereo not given),-6.87% [at 114 µM],–
C[C@]12CC[C@@H]3c4ccc(O[C@@H]5O[C@H](C(=O)O)[C@@H](O)[C@H](O)[C@H]5O)cc4CC[C@H]3[C@@H]1CCC2=O,5.11% [at 114 µM],–
CCCC(N[C@@H](C)C(=O)N1[C@H](C(=O)O)C[C@@H]2CCCC[C@@H]21)C(=O)OCC (stereo not given in full),4.98% [at 114 µM],–
COc1cc(NC(=O)c2ccccn2)ccc1Cl,-5.31% [at 114 µM],–
COc1cccc2c1CCC[C@H]2CN(C)CCc1ccc2ccoc2c1,-0.588% [at 114 µM],–
CC1(C)CC[C@]2(C(=O)O)CC[C@]3(C)C(=CCC4[C@@]5(C)C[C@@H](O)[C@H](O)C(C)(C)C5CC[C@]43C)[C@@H]2[C@@H]1O (stereo not given in full),-0.811%,–

Structure (SMILES),"activity change, negative = inhibition",Potency
O=C(Nc1cccnn1)N1CCC(=Cc2cccc(Oc3ccc(C(F)(F)F)cn3)c2)CC1,–,inactive
COC(=O)[C@]12C(=O)C(C)=C(O)[C@@]1(C)C(C)=CC1[C@@]34CC[C@@H](OC(C)=O)C(C)(C)C3[C@H](C[C@]12C)OC4=O (stereo not given in full),-5.38%,–
CCC/C=C/C(=O)O[C@H]1CC(C)(C)CC2[C@]13[C@H](O)O[C@@]21CCC2[C@@]4(C)CC[C@H](O[C@@H]5O[C@H](C(=O)O)[C@@H](O)[C@H](O[C@@H]6O[C@H](CO)[C@H](O)[C@H](O)[C@H]6O[C@@H]6O[C@@H](C)[C@H](O)[C@@H](O)[C@H]6O[C@@H]6OC[C@](O)(CO)[C@H]6O)[C@H]5O[C@@H]5O[C@H](CO)[C@H](O)[C@H](O)[C@H]5O)C(C)(C)C4CC[C@@]2(C)[C@]1(C)C[C@H]3OC(C)=O (stereo not given in full),-7.58% [at 12.4 µM],–
CC1(O)CCC2C(C(=O)O)=COC(OC3OC(CO)C(O)C(O)C3OC(=O)/C=C/c3ccc(O)cc3)C21 (stereo not given),-3.85%,–
C=C1CCC2C(OC(=O)C2(O)COC(C)=O)C2C(=C)C(O)CC12 (stereo not given),-14.8%,–
O=C(O[C@H]1[C@@H]2C=CO[C@@H](O[C@@H]3O[C@H](CO)[C@@H](O)[C@H](O)[C@H]3O)[C@@H]2[C@@]2(CO)O[C@@H]12)c1ccc(O)cc1,5.41%,–
C/C1=C\C[C@H](O[C@@H]2O[C@H](CO)[C@@H](O)[C@H](O)[C@H]2O)/C(C)=C/[C@H]2OC(=O)[C@H](C)[C@@H]2CC1,-2.97%,–
C[C@@H]1CC[C@]2(C(=O)O[C@@H]3O[C@H](CO)[C@@H](O)[C@H](O)[C@H]3O)CC[C@]3(C)C(=CCC4[C@@]5(C)C[C@@H](O)[C@H](O)C(C)(C)C5CC[C@]43C)C2[C@]1(C)O (stereo not given in full),0.644% [at 30.2 µM],–
COC(=O)C1(Cc2ccc(O)cc2)OC(=O)C(OC)=C1c1ccc(O)cc1 (stereo not given),0.509%,–
COc1cc(C/C(=C/NC(C)=O)N(CC(=O)Cc2ccccc2)C(C)=O)cc2c1OCO2,5.25%,–
C=C1C(=O)OC2/C=C(\C)CC/C=C(\C(=O)O)CC/C=C(\C)CCC12 (stereo not given),-6.26%,–
CC1(CCC(=O)O)C(=O)C=CC23CC4CC(OC4(C)C2O)C13 (stereo not given),-0.22%,–
COC(=O)c1ccc(O[C@@H]2O[C@H](CO)[C@@H](O)[C@H](O)[C@H]2O)c(OC)c1,0.173%,–
COC(=O)[C@@]1(C)CC[C@]2(C(=O)O[C@@H]3O[C@H](CO)[C@@H](O)[C@H](O)[C@H]3O)CC[C@]3(C)C(=CCC4[C@@]5(C)CC[C@H](O[C@@H]6O[C@H](C(=O)O)[C@@H](O)[C@H](O)[C@H]6O)C(C)(C)C5CC[C@]43C)[C@@H]2C1 (stereo not given in full),2.93% [at 30.2 µM],–
NCc1ccc(OCCCc2sc(-c3ccc4c(c3)/C(=N/Nc3nc5ccccc5s3)CCC4)nc2C(=O)O)cc1,–,inactive
Cc1c(CN(C)C(=O)/C=C/c2cnc3c(c2)CCC(=O)N3)oc2ccccc12,2.58% [at 114 µM],–
C=CC(C)(O)CO[C@@H]1O[C@H](CO)[C@@H](O)[C@H](O)[C@H]1O (stereo not given in full),-5.25% [at 114 µM],–
NCCOCCOCCNC(=O)Cc1ccc(Nc2nc(NCc3ccc(F)cc3)nc(NCC3CCCCC3)n2)cc1,-13.4% [at 114 µM],–
C[C@@H]1C(=O)O[C@H]2CC34[C@H]5C[C@@H](C(C)(C)C)C36[C@@H](OC(=O)[C@@H]6O)O[C@@]4(C(=O)O5)[C@]21O (stereo not given in full),3.52%,–
COc1ccccc1CC(C(=O)O)N(C)C(=O)c1ccccc1 (stereo not given),1.66%,–
